PubChem BioAssay (NCI)
The panel holds about 79,000 compounds, 15% with a hit somewhere; the sample as a whole holds those more often. Calls of active or inactive are those of the source. Cut-off read from the data, not from the text of the source: active = growth inhibition above about 70%; inactive = the rest.

What was measured:
[1] = NCI Yeast Anticancer Drug Screen. Data for the rad50 strain (AID 155);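 note: 0% = growth of vehicle-only cultures of the same strain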; conditions: S. cerevisiae rad50 strain growth inhibition; at 50.0 µM; active compounds read high
How it was run: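 Genetically altered yeast (DNA repair pathway); compound treatment; growth inhibition vs vehicle ctrl.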

[2] = NCI Yeast Anticancer Drug Screen. Data for the mec2-1 strain (AID 157); conditions: S. cerevisiae mec2-1 strain, at 50.0 µM, active compounds read high
How it was run: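 Strain: mec2-1 (DNA repair/cell cycle alteration). Compound exposure, then growth measured; inhibition expressed relative to vehicle.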

[3] = NCI Yeast Anticancer Drug Screen. Data for the sgs1 mgt1 strain (AID 161);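 note: 0% = growth of cultures given vehicle only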; conditions: S. cerevisiae sgs1 mgt1 strain, at 50.0 µM, active compounds read high
How it was run: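 Read-out: growth inhibition vs vehicle controls. Cells: mutant yeast strain deficient in DNA damage repair.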

[4] = NCI Yeast Anticancer Drug Screen. Data for the cln2 rad14 strain (AID 165);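 note: 0% = growth equal to vehicle treated cultures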; conditions: S. cerevisiae cln2 rad14 strain, at 50.0 µM, active compounds read high
How it was run: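 Compounds are applied to the cln2 rad14 yeast strain, and growth is then compared with that of vehicle-treated cultures to give inhibition.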

[5] = NCI Yeast Anticancer Drug Screen. Data for the bub3 strain (AID 167); conditions: S. cerevisiae bub3 mutant strain, at 50.0 µM, active compounds read high
How it was run: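 Yeast carrying a defined mutation is treated with each compound, and growth is compared with that of vehicle-exposed cells to give inhibition.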

[6] = NCI Yeast Anticancer Drug Screen. Data for the mlh1 rad18 strain (AID 175); conditions: S. cerevisiae mlh1 rad18 strain growth inhibition; at 50.0 µM; active compounds read high
How it was run: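 Read-out is yeast growth inhibition, calculated against vehicle-only controls. The compound was applied to a strain engineered with DNA damage repair alterations.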

Measured: growth inhibition

NC(=O)CC(NC(=O)OCc1ccccc1)C(N)=O (stereo unspecified)
inactive: [1] 8.6% | [2] 8.4% | [3] -11.2% | [4] -12.4% | [5] 10.8% | [6] -14.6%

CCOC(=O)Cn1/c(=N/N=C(\C)c2ccc([N+](=O)[O-])o2)sc2cc(Cl)ccc21
inactive: [1] -5.75% | [2] 9.05% | [3] 4.8% | [4] 14.3% | [5] -4.15% | [6] 3.35%

O=[N+]([O-])c1ccc(S(=O)(=O)N/N=C/c2cccc([N+](=O)[O-])c2)cc1
inactive: [1] -8.15% | [2] -13.2% | [3] 1.1% | [4] -15% | [5] 0.35% | [6] -12.1%

Nc1ccc2ccccc2c1Cl
inactive: [1] -9.05% | [2] -38.5% | [3] -11.4% | [4] 6% | [5] -44.4% | [6] -11.3%

N#Cc1cccc(N(C(=O)c2ccccc2)c2ccccc2)n1
inactive: [1] 4.35% | [2] 7.9% | [3] -4.5% | [4] 0.1% | [5] 41% | [6] 24.9%

C[N+]1(C)CCCC(OC(=O)C(O)(c2ccccc2)c2ccccc2)C1 (stereo unspecified)
inactive: [1] 38% | [2] 10.1% | [3] 15.6% | [4] -18.9% | [5] 13.6% | [6] 27.7%

COC1(OC)C[C@H](C)[C@@]23O[C@]24c2cc(O)c5c(c2N[C@H]3C#C/C=C\C#C[C@]14O)C(=O)c1ccccc1C5=O
active: [1] 87.7% | [2] 87.2% | [3] 88.8% | [4] 88% | [5] 89.3% | [6] 90.8%

O=[N+]([O-])c1ccc(-c2cn(-c3ccc(Cl)cc3)cn2)cc1
inactive: [1] 2.75% | [2] -4.15% | [3] 7.5% | [4] 3.35% | [5] -1.85% | [6] -5.7%

Nc1ccc2[nH]c(=O)c(=O)[nH]c2c1
inactive: [1] 2% | [2] 14.7% | [3] -24.1% | [4] 4.95% | [5] 1.1% | [6] 14.8%

O=C1N=C2SC(=S)NC(=S)N2NC12c1ccccc1-c1ccccc12
inactive: [1] 30.1% | [2] -11.4% | [3] 31% | [4] 10.5% | [5] 16.4% | [6] 19.6%

Nc1nc(N)nc(-c2ccccc2N)n1
inactive: [1] 2.2% | [2] -7.5% | [3] -14.2% | [4] -45% | [5] -22.8% | [6] 5.6%

CCOC(=O)C1=[N+]([O-])OC2=C(O)CCCC21 (stereo unspecified)
inactive: [1] 5.7% | [2] 2.25% | [3] 9.05% | [4] -8.85% | [5] 2.4% | [6] -19.3%

Cc1ccc(NC(=O)OCCOc2ccccc2)cc1NC(=O)OCCOc1ccccc1
inactive: [1] 10.3% | [2] 17.1% | [3] 28% | [4] 6.3% | [5] 3.1% | [6] 33.9%

O=C1C=C(C2OC(CI)C(O)C2O)C(=O)N1 (stereo unspecified)
inactive: [1] -0.45% | [2] 23.1% | [3] 11.5% | [4] -14.4% | [5] 23.2% | [6] -2.05%

COC(=O)CC(NC(=O)CNC(=O)OCc1ccccc1)C(=O)NCC(=O)Oc1ccc([N+](=O)[O-])cc1 (stereo unspecified)
inactive: [1] 21% | [2] 2% | [3] 18.8% | [4] 15.1% | [5] -0.65% | [6] 12%

CC(NNC(=O)c1ccncc1)c1ccc(Cl)cc1Cl (stereo unspecified)
inactive: [1] -19.9% | [2] 9.15% | [3] -21.6% | [4] 22.6% | [5] 13.8% | [6] -16.1%

C=C1SC(=Nc2c(C)cccc2Cl)N(C(=O)c2sc3ccccc3c2Cl)C12CCCCC2
inactive: [1] 8.05% | [2] -16% | [3] 2.3% | [4] 5.6% | [5] 8.85% | [6] 8.75%

O=C1Nc2cccc3cc(NCC(O)CCCl)cc1c23 (stereo unspecified)
inactive: [1] 17.4% | [2] 3.1% | [3] 18.2% | [4] -5.8% | [5] 14.6% | [6] 20.6%

Cc1cc2c(cc1C)C(O)CCC(=O)N2 (stereo unspecified)
inactive: [1] 5.55% | [2] 3.7% | [3] 11.7% | [4] 6.85% | [5] 16% | [6] -0.05%

Clc1ccc(-c2nnc3c4ccccc4ccn23)cc1
inactive: [1] 14.5% | [2] -11.1% | [3] -5.1% | [4] 9.55% | [5] -3.95% | [6] 1%

CC1(C)C2CCC1C(=O)C(C=O)C2 (stereo unspecified)
inactive: [1] -10.3% | [2] 16.1% | [3] -22.1% | [4] 32.5% | [5] -40.2% | [6] -41.8%

CCOC(=O)N1CN(C(=O)OCC)CN(C(=O)OCC)C1
inactive: [1] 15.7% | [2] 19.5% | [3] 9.45% | [4] -7.6% | [5] 29.4% | [6] -5.45%

CCCN(C(=O)c1ccccc1)C(C#N)c1ccc(C(C#N)N(CCC)C(=O)c2ccccc2)cc1 (stereo unspecified)
inactive: [1] 7% | [2] 1.2% | [3] -24.4% | [4] -10.9% | [5] -11.8% | [6] -32.5%

CC(=O)c1sc(Nc2nnc(-c3ccc(-c4nnc(Nc5nc(C)c(C(C)=O)s5)o4)cc3)o2)nc1C
inactive: [1] 3.15% | [2] -14.3% | [3] -25% | [4] 6.4% | [5] -3.05% | [6] 3.05%

CC1=NC(=Cc2ccccc2O)C(=O)N1n1c(-c2ccccc2)nc2ccccc2c1=O
inactive: [1] 22.4% | [2] 17.7% | [3] 51.5% | [4] 16.6% | [5] 42.5% | [6] 44.5%

CCOC(=O)c1ccccc1O
inactive: [1] -17.8% | [2] -5.8% | [3] -8.6% | [4] -38.4% | [5] -12.4% | [6] 9.5%

O=[N+]([O-])c1ccc(NN=C2CCCCCC2)c([N+](=O)[O-])c1
inactive: [1] 5.95% | [2] 8.35% | [3] 8.3% | [4] -99% | [5] 7.45% | [6] -0.45%

Cc1cc(C[C@H]2O[C@@H]3OC(C)(C)O[C@@H]3[C@H]3OC(C)(C)O[C@H]32)c2ccccc2n1
inactive: [1] -4.6% | [2] 12% | [3] 19.9% | [4] -4.2% | [5] 9.1% | [6] 17.6%

COc1cccc(/C(C#N)=N/NC(=O)c2nc[nH]c2C)c1
inactive: [1] 9.5% | [2] 8.9% | [3] 19.8% | [4] 10.9% | [5] 13.1% | [6] 8.95%

c1ccc2nn(C3CCCCO3)nc2c1 (stereo unspecified)
inactive: [1] -8.05% | [2] -9.85% | [3] -25.9% | [4] -18.1% | [5] 5.65% | [6] -54.6%

CSC1NC(c2ccccc2)=C(C#N)C(=O)N1C1OCC(OC(C)=O)C(OC(C)=O)C1OC(C)=O (stereo unspecified)
inactive: [1] -9.1% | [2] -15.6% | [3] -39.2% | [4] 4.75% | [5] 3.4% | [6] -1.5%

O=C(O)CSSCC(=O)O
inactive: [1] -0.15% | [2] -16.6% | [3] -18.8% | [4] 23.1% | [5] -10.2% | [6] -24.5%

Cc1cccn(C(=O)c2ccccc2)c1=N
inactive: [1] -8.2% | [2] 4.1% | [3] 1.35% | [4] -41.7% | [5] -16.9% | [6] 29.3%

Cc1cn(C2OC(CO[Si](C)(C)C(C)(C)C)C(N(C)O[Si](C)(C)C(C)(C)C)C2[Se]c2ccccc2)c(=O)[nH]c1=O (stereo unspecified)
inactive: [1] -15.5% | [2] -3.1% | [3] 0.5% | [4] -8.65% | [5] -9.85% | [6] -15.2%

CN(C)C=Nc1c2c(nc3ccccc13)CCCC2
inactive: [1] -35.4% | [2] -16.4% | [3] -8.8% | [4] 7.4% | [5] 18.9% | [6] 18.4%

COc1ccc(SC(N(C)C)=[N+](C)C)cc1
inactive: [1] -17.1% | [2] 1.1% | [3] 7.1% | [4] 11.4% | [5] 2.8% | [6] 3.8%

CCC(=O)Oc1ccc(C(=O)O)cc1
inactive: [1] 6.2% | [2] -10% | [3] -12.1% | [4] -39.5% | [5] -26.5% | [6] 1.45%

COc1ccc(/C=N/NC(=O)NCCCN(C)C)cc1
inactive: [1] 3.3% | [2] -29% | [3] -9.9% | [4] -5% | [5] -23.9% | [6] -7.65%

NNC(=S)NNc1ccccc1
inactive: [1] 12.2% | [2] 42.4% | [3] 56.1% | [4] -2.65% | [5] 20.4% | [6] 42.7%

Nc1cccc(C(=O)O)c1C(=O)O
inactive: [1] 19.7% | [2] 15.7% | [3] 25% | [4] -1.7% | [5] -4.2% | [6] 20.9%

Cn1c2c(c3ccccc31)CCN(CCCCN1CCc3c(n(C)c4ccccc34)C1=O)C2
inactive: [1] -0.05% | [2] -24.4% | [3] -19.3% | [4] 5.25% | [5] -5% | [6] -12.8%
